# Measurements taken from PubChem BioAssay AID1572 (National Center for Advancing Translational Sciences (NCATS), 2009).
# Records with an inconclusive call do not appear. Unmarked numbers belong to inactive results. The source made the active and inactive calls. The call rests on the fitted dose curve; in most records, active means well fitted curve in either direction with a large enough effect; inconclusive means small, poorly fitted or top-dose-only effect; inactive means flat fitted curve, though single readings scatter.
# Assay: Total Fluorescence Confirmation Counterscreen for Inhibitors of the Interaction of Thyroid Hormone Receptor and Steroid Receptor Coregulator 2
# Conditions: Texas Red total fluorescence, TRbeta/SRC2 FP artifact counterscreen; series mostly up to 92.2 µM; total fluorescence change, both ways: at the top concentration
# From the text: NIH Molecular Libraries Probe Production Network [MLPCN] NIH Chemical Genomics Center [NCGC] MLPCN Grant: DK058080 Assay Provider: R. Kip Guy, St. Jude Children's Research Hospital NCGC Assay Overview: Thyroid receptor (TR) regulates many homeostatic processes including basal metabolism, cardiovascular function, body weight, and lipid trafficking. TR modulators are potential therapeutics for obesity and hyperlipidemias but current thyroid analogs have undesirable side effects, particularly cardiac stimulation. To identify inhibitors that specifically prevent the interaction of TR with the steroid receptor coregulator 2 (SRC2), a fluorescence polarization assay was screened. This assay detects interaction of the ligand-binding domain of human TRbeta with a Texas Red labeled SRC2 peptide, corresponding to a 20 amino acid region of the nuclear receptor interaction domain (Arnold et al., 2006). Total fluorescence (555 nm excitation and 632 nm emission) was measured to identify potential fluorescent and light absorbing compounds. Such compounds may be artifacts that interfere with the fluorescence polarization assay. This assay is a confirmation assay for AID 1479. Arnold, L. A.; Estebanez-Perpina, E.; Togashi, M.; Shelat, A.; Ocasio, C. A.; McReynolds, A. C.; Nguyen, P.; Baxter, J. D.; Fletterick, R. J.; Webb, P.; Guy, R. K. A high-throughput screening method to identify small molecule inhibitors of thyroid hormone receptor coactivator binding. Sci STKE 2006, p 13.
# NCGC Assay Protocol Summary: For screening, 5 uL/well 0.6 uM TRbeta and 20 nM SRC2 Texas Red in protein buffer (20mM Tris hydrochloride, 100mM NaCl, 10% glycerol, 1mM EDTA, 0.01% NP-40, 1mM DTT, 1uM T3 and 5% DMSO) was dispensed into black solid 1536-well plates (Grenier) using a solenoid-based dispenser. Following transfer of 23 nL compound or DMSO vehicle by a pin tool, the plates were centrifuged 15 s at 1000 RPM and incubated 5 hr at ambient temperature. The plates were read by an Envision (Perkin Elmer) to detect fluorescence polarization of SRC2 Texas Red (555 nm excitation and 632 nm emission). Data were normalized to unbound (all components except TRbeta) and bound SRC2 Texas Red controls. Total fluorescence (TF) was calculated as follows: TF = S + 2P where S and P are fluorescence readings in the parallel and perpendicular channels, respectively. In this assay, we provide % activity data for each concentration as well as potencies for the active compounds.
SMILES,"total fluorescence change, both ways",Potency
O=C(O)C1C2C=CC(O2)C1C(=O)Nc1ccc(S(=O)(=O)N2CCc3ccccc32)cc1 (stereo not given),9.53%,–
Nc1cc(-c2ccccc2)c[nH]c1=O,-2.47%,–
Cc1cc2c(NC(=O)Nc3ccccc3)cccc2nn1,7.45%,–
CCOC(=O)C(NC(=O)Nc1ccc(O)cc1)(c1ccccc1)C(F)(F)F (stereo not given),6.83%,–
CC1=NN(Cc2ccccc2)C(=O)C1,4.8%,–
COc1ccc(CN2C(=O)Cc3c2nc(N)c2c(N)nc(N4CCCCC4)c(C#N)c32)cc1,1.08%,–
CCC(CNc1cc(OC)cc2cccnc12)NC1CCCCC1 (stereo not given),26.9%,–
CN1c2ccccc2C(C)(C)C12C=Nc1c(ccc3ccccc13)O2 (stereo not given),3.13%,–
O=C(/C=C/c1ccco1)NC(=S)Nc1cc(C(F)(F)F)ccc1N1CCOCC1,11%,–
Cc1ccccc1Nc1cc2ccccc2c(=O)[nH]1,–,inactive
Nc1cccnc1Sc1cc(Cl)c(Cl)cc1Cl,6.8%,–
COc1cc(/C=C(\C#N)C(=O)NCC2CCCO2)ccc1OCCC(C)C (stereo not given),4.15%,–
C=CCNC(=O)/C(C#N)=C\c1cc(Cl)c(OCC)c(OC)c1,-0.935%,–
O=C(NNc1cc(N2CCOCC2)nc(N2CCOCC2)n1)c1ccc(Cl)c(Cl)c1,–,39.8 µM [quencher] (active)
CN(C(=S)Nc1cccnc1)c1ccc(O)cc1,5.43%,–
COc1cc(NCCCC(C)N)c2ncccc2c1 (stereo not given),1.79%,–
CCCc1nc2c(=O)n(C)c(=O)nc-2n(C)n1,4.23%,–
CN1N=C(C(C)(C)C)CC1=O,1.82%,–
Cn1c(-c2ccc(=O)[nH]c2)nc2ccccc21,5.74%,–
Cc1cccc(S(=O)(=O)c2cn(Cc3ccccc3)c3cc(N4CCC(C)CC4)c(F)cc3c2=O)c1,5.69% [at 184 µM],–

SMILES,"total fluorescence change, both ways",Potency
CCOc1cc(C(c2c(C)[nH][nH]c2=O)c2c(C)[nH][nH]c2=O)ccc1OC(=O)c1cccc([N+](=O)[O-])c1,-4.45%,–
COC(=O)/C(=C/Nc1ccc(O)cc1)[N+](=O)[O-],4.79%,–
COc1ccc2ccc3c(c2c1)N=CC1(O3)N(C)c2ccccc2C1(C)C (stereo not given),2.19%,–
CCN(C(=O)C1CCCN(c2ncnc3onc(-c4ccc(F)cc4)c23)C1)c1ccccc1 (stereo not given),5.18% [at 184 µM],–
COc1ccc(C(=O)Oc2ccc(C(c3c(C)[nH][nH]c3=O)c3c(C)[nH][nH]c3=O)cc2OC)cc1,6.44% [at 184 µM],–
COc1cc(C(c2c(C)[nH][nH]c2=O)c2c(C)[nH][nH]c2=O)ccc1OC(=O)c1cccc(C)c1,1.17% [at 184 µM],–
C/C(=C\C(=O)c1ccccc1)Nc1ccc(O)cc1,0.528%,–
Cc1ccc(-c2nc(S(=O)(=O)c3ccc(F)cc3)c(SCC(=O)NCC3CCCO3)o2)cc1 (stereo not given),-10.4%,–
O=C1CNC(=S)N1c1nc(-c2ccccc2)cs1,–,11.2 µM [quencher] (active)
CCCCCCN=CC1=C(O)CC(C)(C)CC1=O,3.03%,–
CCCCOc1ccc(C(=O)CCN2CCCCC2)cc1,6.86%,–
O=C(O)/C=C/C(=O)Nc1ccc(SC(F)(F)C(F)(F)C(F)(F)F)cc1,6.28%,–
O=c1[nH]c(Nc2ccc(F)cc2)cc2ccccc12,3.63%,–
CCN(CC)S(=O)(=O)c1cccc(N=NC2=C(O)CCCC2=O)c1,6.08%,–
Cc1[nH][nH]c(=O)c1C(c1ccc(-c2ccc(Cl)c(Cl)c2)o1)c1c(C)[nH][nH]c1=O,2.21%,–
Cc1cccc(Cn2c(C(=O)OC(C)C)cc3c2ccn3C)c1,2.46%,–
Cc1c(C#N)c(O)n(CCO)c(=O)c1N=Nc1ccc2c(c1)COC2=O,-2.59%,–
Cc1ccc2c(CC(=O)Nc3c(C(=O)c4ccc(F)cc4)oc4ccccc34)coc2c1C,4.74% [at 184 µM],–
CS(=O)(=O)c1ccc(C(=O)OCC(=O)NC23CC4CC(CC(C4)C2)C3)cc1[N+](=O)[O-],5.22%,–
CC(NC(=O)Nc1ccc(O)cc1)(C(F)(F)F)C(F)(F)F,-1.5%,–
